Test results published in PubChem BioAssay AID2174 (The Scripps Research Institute Molecular Screening Center, 2009).
Hit rate of the full screen: of about 320,000 compounds, about 500 (0.16%) were called active.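 How the source made its calls: active means inhibition above the mean of all tested compounds plus 3 SD, set per campaign (cut at about 14% in these data); inactive means the rest.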 The list comes from a sample in which actives are over-represented; it also holds similar structures and randomly drawn compounds.

molecular target: Acyl-protein thioesterase 1 (Homo sapiens) (UniProt O75608); test: inhibition of human lysophospholipase 1 – biochemical, fluorescence polarization, FP-Rh probe ABPP, counter-screen for PME1 inhibitor project, primary screen (AID 2174); conditions: recombinant LYPLA1, FP-Rh probe fluorescence polarization; at 5.9 µM; stronger effect = higher value;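 further: inhibitors block serine hydrolase probe labeling of LYPLA1 so polarization falls; 0% = enzyme with DMSO and 100% = wells lacking LYPLA1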
Sequence (O75608 whole entry, looked up): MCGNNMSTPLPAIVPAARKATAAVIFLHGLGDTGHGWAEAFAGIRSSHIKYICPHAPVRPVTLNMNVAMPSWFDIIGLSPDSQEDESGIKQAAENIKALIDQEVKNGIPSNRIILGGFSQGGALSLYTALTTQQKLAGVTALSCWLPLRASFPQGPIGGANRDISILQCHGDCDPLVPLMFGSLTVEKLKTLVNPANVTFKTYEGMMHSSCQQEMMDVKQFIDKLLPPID

For `CCOC(=O)c1nnn2c1nc(N1CCN(c3ccccc3)CC1)c1ccccc12`, which inhibition is on record?
Its inhibition is -0.46% (inactive).

How did the inhibition turn out when `CN1C(=O)c2ccccc2C(C(=O)NCCCN2CCCC2)C1c1c[nH]c2ccccc12` (stereo not drawn) was run?
Its inhibition is 3.18% (inactive).

For `CCn1cc(-c2cc(C(=O)O)on2)c(C)n1`, which inhibition is on record?
Its inhibition is -0.98% (inactive).

Which inhibition does the source give for `COc1ccc(-c2nc(CS(=O)CC(=O)NCc3ccccc3)c(C)o2)cc1OC` (stereo not drawn) here?
The inhibition was -1.5% (inactive).

Which inhibition does the source give for `COc1ccccc1N1CC(C(=O)NCCN2C(=O)S/C(=C\c3cccnc3)C2=O)CC1=O` (stereo not drawn) here?
Its inhibition is -0.75% (inactive).

With `CC(=O)Nc1ccc(N2C(=O)C3C4CC(=O)C(c5ccccc54)C3C2=O)cc1` (stereo not drawn) as the compound, how does the inhibition read?
The inhibition was 1.72% (inactive).

With `O=C1NC2(CCCCCC2)C(=O)N1CCS(=O)(=O)Oc1ccccc1` as the compound, how does the inhibition read?
Its inhibition is -0.42% (inactive).

How did the inhibition turn out when `O=C(O)c1ccccc1-c1ccccc1C(=O)NCCc1ccccc1` was run?
Its inhibition is -3.92% (inactive).

With `COc1ccc(-c2nc(CS(=O)CC(=O)NCc3ccccn3)c(C)o2)cc1` (stereo not drawn) as the compound, how does the inhibition read?
The inhibition was 25% (active).

With `Cc1cc(C)c(C#N)c(SCC(=O)NN2CC(=O)N(c3ccccc3F)CC2=O)n1` as the compound, how does the inhibition read?
The inhibition was -0.67% (inactive).

Which inhibition does the source give for `CC(C)CCNC(=O)CCNS(=O)(=O)c1ccc(Cl)cc1` here?
The inhibition was -1.02% (inactive).

With `Cc1cc2ccccn2c1C(=O)c1cccc(S(=O)(=O)N2CCOCC2)c1` as the compound, how does the inhibition read?
Its inhibition is -1.9% (inactive).

With `CN=C1SC(C(=O)O)CC(=O)N1C` (stereo not drawn) as the compound, how does the inhibition read?
The inhibition was -2.92% (inactive).

How did the inhibition turn out when `CC(CC(=O)C1C(C)C=CCC1(C)C)NNC(N)=O` (stereo not drawn) was run?
The inhibition was 0.24% (inactive).

For `O=C(NC1CC1)C1=C[C@H](c2c[nH]c3ccccc23)C[C@H](OCc2ccc(CO)cc2)O1`, which inhibition is on record?
Its inhibition is 0.98% (inactive).

With `COC(=O)C1=C(C(=O)OC)[C@@H]2N(C)c3ccccc3[C@@]23C[C@@H](C(=O)OC)N(C(C)=O)C3=N1` as the compound, how does the inhibition read?
The inhibition was -0.85% (inactive).

With `COCCOC(=O)c1sc(=S)n(CCOC)c1N` as the compound, how does the inhibition read?
Its inhibition is 19.7% (active).

How did the inhibition turn out when `CCOC(=O)c1sc2nc(C)nc(Nc3ccc(OC)c(OC)c3)c2c1C` was run?
Its inhibition is -0.83% (inactive).

For `CN1CCN(C(=O)N2c3ccccc3CCc3ccccc32)CC1`, which inhibition is on record?
The inhibition was 3.26% (inactive).

With `CC1(C)OC(=O)C(=CNC(CO)C(=O)O)C(=O)O1` (stereo not drawn) as the compound, how does the inhibition read?
Its inhibition is -1.91% (inactive).

`COc1ccc(CCNC(=O)c2ccc3c(c2)NC(=O)C(N2CCOCC2)S3)cc1OC` (stereo not drawn) was tested. Which inhibition did it give?
The inhibition was -0.92% (inactive).

How did the inhibition turn out when `CCOc1ccc(C(=O)NC(=S)Nc2ccc(NC(=O)C(C)C)cc2)cc1[N+](=O)[O-]` was run?
The inhibition was 2.01% (inactive).

With `Cc1ccc(C2=NN(C)c3nc4ccccc4n3C2)cc1` as the compound, how does the inhibition read?
The inhibition was -2.83% (inactive).

Which inhibition does the source give for `C=CCNC(=O)c1cc(-c2ccccc2O)on1` here?
The inhibition was -0.65% (inactive).

Which inhibition does the source give for `O=C(COc1ccc(Cl)cc1)N1CCN(c2cccc(C(F)(F)F)c2)CC1` here?
Its inhibition is 20.5% (active).

`CC1=C[C@H]2Cc3cc(C)cc(C)c3S(=O)(=O)[C@@H]2C=C1` was tested. Which inhibition did it give?
Its inhibition is -3.78% (inactive).

`CCCCCCNCCn1cnc2c(N)ncnc21` was tested. Which inhibition did it give?
Its inhibition is -4.2% (inactive).

How did the inhibition turn out when `CCOC(=O)NN1C(=O)c2ccccc2NC1c1ccccc1O` (stereo not drawn) was run?
The inhibition was 2.15% (inactive).

`O=C(CSc1ncnc2c1nnn2Cc1ccc(F)cc1)NC1CCCC1` was tested. Which inhibition did it give?
The inhibition was 1.1% (inactive).

`CCOc1ccc(S(=O)(=O)N2CCCCC2)cc1NC(=O)CN1CCCC1c1cccs1` (stereo not drawn) was tested. Which inhibition did it give?
The inhibition was -2.05% (inactive).

Which inhibition does the source give for `O=C(c1ccc(Br)o1)N1CCN(CCOc2ccccc2)CC1` here?
Its inhibition is 2.69% (inactive).

Which inhibition does the source give for `CCc1noc(C)c1C(=O)N1CCN(S(=O)(=O)c2cccc(C(F)(F)F)c2)CC1` here?
The inhibition was -4.37% (inactive).

For `Cc1cccc(N2CCN(C(=O)CN(C)S(=O)(=O)c3ccc4c(c3)CCC(=O)N4)CC2)c1C`, which inhibition is on record?
Its inhibition is 16.5% (active).

Which inhibition does the source give for `COC(=O)c1sc(=S)n(-c2ccc(Cl)cc2)c1C` here?
The inhibition was 0.52% (inactive).

For `O=C(c1ccc(-c2ccccc2)cc1)C1CCCN(C(=O)c2cncs2)C1` (stereo not drawn), which inhibition is on record?
Its inhibition is 24% (active).

For `O=C(NC(Cc1ccc(O)cc1)C(=O)O)/C(=C/c1ccccc1)NC(=O)c1ccccc1` (stereo not drawn), which inhibition is on record?
Its inhibition is -3.61% (inactive).

Which inhibition does the source give for `C=CCNC(=S)NNC(=O)c1cc(Cl)ccc1OC` here?
Its inhibition is 1.08% (inactive).

How did the inhibition turn out when `O=C(CSc1nnc(-c2ccoc2)o1)N1CCOCC1` was run?
Its inhibition is -2.17% (inactive).

For `COc1cccc(-c2nc(CS(=O)CC(=O)NCc3ccc(F)cc3)c(C)o2)c1` (stereo not drawn), which inhibition is on record?
Its inhibition is 1.75% (inactive).

`COc1ccccc1C(CNC(=O)c1cccc(S(=O)(=O)Nc2ccc(F)cc2)c1)N(C)C` (stereo not drawn) was tested. Which inhibition did it give?
The inhibition was -0.85% (inactive).

`CCCCn1c(N)c(N(CC(C)C)C(=O)C2CSC3(C)CCC(=O)N23)c(=O)[nH]c1=O` (stereo not drawn) was tested. Which inhibition did it give?
The inhibition was -1.21% (inactive).

Which inhibition does the source give for `O=c1c(-c2cccc(Cl)c2)c[nH]n1-c1ccccc1` here?
The inhibition was -3.25% (inactive).

Which inhibition does the source give for `CC(C)S(=O)(=O)c1csc(NC(=O)Nc2ccc(Cl)cc2)c1Cl` here?
Its inhibition is -33.1% (inactive).

For `Cc1c(C)c2ccc(OCC(=O)N3CCN(c4cccc(Cl)c4)CC3)cc2oc1=O`, which inhibition is on record?
Its inhibition is 6.19% (inactive).

How did the inhibition turn out when `C=CCSC(CC)(CC)C(N)=O` was run?
Its inhibition is 6.47% (inactive).

Which inhibition does the source give for `CC(Oc1ccc(F)cc1)C(=O)N1CCN(c2ncccn2)CC1` (stereo not drawn) here?
The inhibition was -4.75% (inactive).

How did the inhibition turn out when `O=c1[nH]n(-c2cccc(Cl)c2)c2ncccc12` was run?
Its inhibition is 29.8% (active).

With `CCCc1ccc(OCC(O)CN2CCN(C(=O)OCC)CC2)cc1` (stereo not drawn) as the compound, how does the inhibition read?
The inhibition was 2.73% (inactive).
